Measurements as given in PubChem BioAssay (Tox21).
Values joined by “and” are separate entries in the source; they are usually repeats but may differ in a detail not shown here. Identical values can stand only once. Records with an inconclusive call do not appear. Active and inactive are the calls of the source. Calls come from the whole dose curve; as a rule, active = well fitted curve in the direction sought with a large enough effect in the repeat runs; inconclusive = weak or mixed curves; inactive = no such curve, though single readings can be large; an effect the other way counts as inactive or inconclusive.

Columns and labels:
[1] = A CellTox Green Cytotoxicity Assay to monitor cytotoxicity in HEK293 cells - 40 hour (AID 1224871); note: nearly all actives have a fitted effect of over 45% in size
Procedure, shortened: (§1)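 Seeding of HEK293 cells together with cytotoxicity dye preceded a 5 h incubation at 37 C/5% CO2. Test compounds in DMSO were then added and fluorescence monitored across 40 h.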

[2] = qHTS RealTime-Glo MT Cell Viability Assay in HEK293 cells - 16 hour (AID 1224872); note: top concentration of the series differs between compounds; nearly all actives have a fitted effect of over 50% in size
Procedure, shortened: (§2)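 Cells + reagent dispensed (600 cells/well, HEK293) → 5 h at 37 C/5% CO2 → 23 nL compound in DMSO pinned → 40 h at 37 C → luminescence read at 0, 8, 16, 24, 32, 40 h.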

[3] = qHTS RealTime-Glo MT Cell Viability Assay in HepG2 cells - 8 hour (AID 1224873); note: nearly all actives have a fitted effect of over 55% in size
Procedure, shortened: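 HepG2 cells mixed with RealTime-Glo MT reagents (NanoLuc plus cell-permeant prosubstrate) were seeded at 600 cells/well, incubated 5 h at 37 C/5% CO2, then pinned with compounds in DMSO; nonlytic luminescence tracked viability during 40 h treatment.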

[4] = qHTS RealTime-Glo MT Cell Viability Assay in HEK293 cells - 40 hour (AID 1224874); conditions: RealTime-Glo luminescence; max response: active compounds read low; note: nearly all actives have a fitted effect of over 50% in size
Procedure, shortened: (§3)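 Tox21 screen in HEK293 using RealTime-Glo MT chemistry, with cells and reagent co-dispensed. Luminescence proportional to viable cell number was captured at intervals during 40 h compound exposure at 37 C.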

[5] = A CellTox Green Cytotoxicity Assay to monitor cytotoxicity in HEK293 cells - 24 hour (AID 1224875); note: series mostly up to about 77 µM; nearly all actives have a fitted effect of over 45% in size
Procedure, shortened: as §1

[6] = A CellTox Green Cytotoxicity Assay to monitor cytotoxicity in HepG2 cells - 16 hour (AID 1224876); note: nearly all actives have a fitted effect of over 45% in size
Procedure, shortened: (§4)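 Nonlytic assay: viable cells exclude the dye, so fluorescence scales with cell death. HepG2 at 600 cells/well, compounds added after 5 h, signal read across 40 h.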

[7] = qHTS RealTime-Glo MT Cell Viability Assay in HepG2 cells - 32 hour (AID 1224877); note: nearly all actives have a fitted effect of over 55% in size
Procedure, shortened: (§5)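 Real-time, nonlytic viability: 600 HepG2 cells/well mixed with NanoLuc enzyme plus prosubstrate; 5 h settle, compound (DMSO) added by pintool; luminescence monitored over 40 h at 37 C.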

[8] = A CellTox Green Cytotoxicity Assay to monitor cytotoxicity in HepG2 cells - 24 hour (AID 1224878); note: nearly all actives have a fitted effect of over 45% in size
Procedure, shortened: as §4

[9] = A CellTox Green Cytotoxicity Assay to monitor cytotoxicity in HepG2 cells - 40 hour (AID 1224879); note: nearly all actives have a fitted effect of over 40% in size
Procedure, shortened: as §4

[10] = qHTS RealTime-Glo MT Cell Viability Assay in HEK293 cells - 0 hour (AID 1224880)
Procedure, shortened: as §3

[11] = A CellTox Green Cytotoxicity Assay to monitor cytotoxicity in HEK293 cells - 32 hour (AID 1224881); note: nearly all actives have a fitted effect of over 40% in size
Procedure, shortened: as §1

[12] = A CellTox Green Cytotoxicity Assay to monitor cytotoxicity in HepG2 cells - 0 hour (AID 1224882); note: nearly all actives have a fitted effect of over 35% in size
Procedure, shortened: as §4

[13] = A CellTox Green Cytotoxicity Assay to monitor cytotoxicity in HepG2 cells - 32 hour (AID 1224883); note: nearly all actives have a fitted effect of over 50% in size
Procedure, shortened: as §4

[14] = A CellTox Green Cytotoxicity Assay to monitor cytotoxicity in HEK293 cells - 8 hour (AID 1224884); note: nearly all actives have a fitted effect of over 35% in size
Procedure, shortened: as §1

[15] = qHTS RealTime-Glo MT Cell Viability Assay in HEK293 cells - 24 hour (AID 1224886); note: top concentration of the series differs between compounds; nearly all actives have a fitted effect of over 50% in size
Procedure, shortened: as §2

[16] = qHTS RealTime-Glo MT Cell Viability Assay in HEK293 cells - 8 hour (AID 1224887)
Procedure, shortened: as §3

[17] = A CellTox Green Cytotoxicity Assay to monitor cytotoxicity in HEK293 cells - 16 hour (AID 1224888); note: nearly all actives have a fitted effect of over 35% in size
Procedure, shortened: as §1

[18] = qHTS RealTime-Glo MT Cell Viability Assay in HepG2 cells - 0 hour (AID 1224889); note: nearly all actives have a fitted effect of over 50% in size
Procedure, shortened: as §5

[19] = qHTS RealTime-Glo MT Cell Viability Assay in HepG2 cells - 16 hour (AID 1224885); note: nearly all actives have a fitted effect of over 50% in size
Procedure, shortened: as §5

[20] = A CellTox Green Cytotoxicity Assay to monitor cytotoxicity in HepG2 cells - 8 hour (AID 1224890); note: nearly all actives have a fitted effect of over 45% in size
Procedure, shortened: as §4
% is set by controls: 0 for no effect and ±100 for the full control effect.

CCc1ccc(O)c(OC)c1
inactive: Potency [1] | Potency [2] | Potency [3] | max response [4] 4.24% | Potency [5] | Potency [6] | Potency [7] | Potency [8] | Potency [9] | Potency [10] | Potency [11] | Potency [12] | Potency [13] | Potency [14] | Potency [15] | Potency [16] | Potency [17] | Potency [18]

CCc1nccnc1CC
inactive: Potency [1] | activity change, negative = cytotoxicity [2] 5.29% [at 15.8 µM] | viability change, negative = cytotoxic [3] 1.16% [at 15.8 µM] | max response [4] 3.61% | activity change [5] -5.25% [at 15.8 µM, active compounds read high] | cytotoxicity increase [6] 1.53% [at 15.8 µM] | activity change, negative = cytotoxic [7] -1.59% [at 15.8 µM] | cytotoxicity [8] 0.289% [at 15.8 µM] | cytotoxicity increase [9] 0.942% [at 15.8 µM] | activity change, negative = cytotoxicity [10] -3.54% [at 15.8 µM] | Potency [11] | cytotoxicity [12] -0.271% [at 15.8 µM] | cytotoxicity increase [13] 4.25% [at 15.8 µM] | cytotoxicity increase [14] -4.27% [at 15.8 µM] | activity change, negative = cytotoxic [19] -1.18% [at 15.8 µM] | activity change, negative = cytotoxicity [15] 6.29% [at 15.8 µM] | activity change, negative = cytotoxicity [16] -0.69% [at 15.8 µM] | activity change [17] -4.2% [at 15.8 µM, active compounds read high] | activity change, negative = cytotoxicity [18] -0.513% [at 15.8 µM] | cytotoxicity increase [20] 4% [at 15.8 µM]

CCO[Si](CCC1CCC2OC2C1)(OCC)OCC (stereo not given)
inactive: Potency [1] | Potency [2] | Potency [3] | max response [4] 14.1% | Potency [5] | Potency [6] | Potency [7] | Potency [8] | Potency [9] | Potency [10] | Potency [11] | Potency [12] | Potency [13] | Potency [14] | Potency [19] | Potency [15] | Potency [16] | Potency [17] | Potency [18] | Potency [20]

O=C(O)Cc1ccc(CCNS(=O)(=O)c2ccc(Cl)cc2)cc1
inactive: Potency [1] | Potency [2] | Potency [3] | max response [4] -1.15% | Potency [5] | Potency [6] | Potency [7] | Potency [8] | Potency [9] | Potency [10] | Potency [11] | Potency [12] | Potency [13] | Potency [14] | Potency [19] | Potency [15] | Potency [16] | Potency [17] | Potency [18] | Potency [20]

OC[C@]1(O)OC[C@@H](O)[C@H](O)[C@@H]1O
inactive: Potency [1] | Potency [2] | Potency [3] | max response [4] 0.06% and 3.11% | Potency [5] | Potency [6] | Potency [7] | Potency [8] | Potency [9] | Potency [10] | Potency [11] | Potency [12] | Potency [13] | Potency [14] | Potency [19] | Potency [15] | Potency [16] | Potency [17] | Potency [18] | Potency [20]

CCCCC(CC)COC(=O)c1ccccc1O (stereo not given)
inactive: Potency [1] | Potency [2] | Potency [3] | max response [4] 0.0024% | Potency [5] | Potency [6] | Potency [7] | Potency [8] | Potency [9] | Potency [10] | Potency [13] | Potency [14] | Potency [19] | Potency [15] | Potency [16] | Potency [17] | Potency [18] | Potency [20]

CC(C)NCCCC1(C(N)=O)c2ccccc2-c2ccccc21
inactive: Potency [1] | Potency [2] | Potency [3] | max response [4] -19.1% | Potency [5] | Potency [6] | Potency [7] | Potency [8] | Potency [9] | Potency [10] | Potency [12] | Potency [13] | Potency [14] | Potency [19] | Potency [15] | Potency [16] | Potency [17] | Potency [18] | Potency [20]

N[C@@H](C(=O)N[C@@H]1C(=O)N2C(C(=O)O)=C(Cl)CS[C@H]12)c1ccccc1
inactive: cytotoxicity increase [1] 2.56% [at 6.97 µM] | activity change, negative = cytotoxicity [2] 12.8% [at 6.97 µM] | viability change, negative = cytotoxic [3] 3.66% [at 6.97 µM] | max response [4] 6.7% | activity change [5] 0.0795% [at 6.97 µM, active compounds read high] | cytotoxicity increase [6] -14% [at 6.97 µM] | activity change, negative = cytotoxic [7] 1.49% [at 6.97 µM] | cytotoxicity [8] -20.4% [at 6.97 µM] | cytotoxicity increase [9] -14.3% [at 6.97 µM] | activity change, negative = cytotoxicity [10] 12.5% [at 6.97 µM] | cytotoxicity [12] -11.9% [at 6.97 µM] | cytotoxicity increase [13] -17.5% [at 6.97 µM] | cytotoxicity increase [14] 0.155% [at 6.97 µM] | activity change, negative = cytotoxic [19] 1.78% [at 6.97 µM] | activity change, negative = cytotoxicity [15] 7.93% [at 6.97 µM] | activity change, negative = cytotoxicity [16] 11.8% [at 6.97 µM] | activity change [17] 1.42% [at 6.97 µM, active compounds read high] | activity change, negative = cytotoxicity [18] 1.57% [at 6.97 µM] | cytotoxicity increase [20] -13.7% [at 6.97 µM]

Cc1nc2c([nH]1)c(=O)n(C)c(=O)n2Cc1ccco1
inactive: Potency [1] | Potency [2] | Potency [3] | max response [4] 1.42% | Potency [5] | Potency [6] | Potency [7] | Potency [8] | Potency [9] | Potency [10] | Potency [11] | Potency [12] | Potency [13] | Potency [14] | Potency [15] | Potency [16] | Potency [17] | Potency [18] | Potency [20]

Cc1[nH]c(=O)c(C#N)cc1-c1ccc2nccn2c1
inactive: Potency [1] | Potency [2] | Potency [3] | max response [4] 5.99% | Potency [5] | Potency [6] | Potency [7] | Potency [8] | Potency [9] | Potency [10] | Potency [12] | Potency [13] | Potency [14] | Potency [19] | Potency [15] | Potency [16] | Potency [17] | Potency [18] | Potency [20]

CCCCCSCCCCC
inactive: Potency [1] | Potency [2] | Potency [3] | max response [4] -8.65% | Potency [5] | Potency [6] | Potency [7] | Potency [8] | Potency [9] | Potency [10] | Potency [11] | Potency [12] | Potency [13] | Potency [14] | Potency [15] | Potency [16] | Potency [17] | Potency [18] | Potency [20]

COc1cc(C(=O)N2CCCCCCC2)cc(OC)c1OC
inactive: Potency [1] | Potency [2] | Potency [3] | max response [4] 9.63% | Potency [5] | Potency [6] | Potency [7] | Potency [8] | Potency [9] | Potency [10] | Potency [12] | Potency [13] | Potency [14] | Potency [19] | Potency [15] | Potency [16] | Potency [17] | Potency [18] | Potency [20]
